Screens from PubChem.
Sampled rows, rich in hits. Any-hit rate of the full collection: about 7.9%.
FMDV inh: antivirals against foot and mouth disease virus; 410,000 tested, 1.2% active; Potency, µM (series often up to 57.9 µM), without a hit: at the top dose activity change, negative = inhibition, most hits filed as inhibitors; FMDV antiviral cell-based qHTS; calls by dose curve; tested in HEK293T cells; note: read-out not given here; potency is the fitted concentration of half-maximal effect; nearly all actives have a fitted effect of over 45% in size
HCV inh: HCV inhibition. Huh7.5.1 HCVcc-Cre infection, luciferase reporter, 44 h. Potency, µM (top dose mostly 41.8 µM), without a hit: at the top dose activity change, negative = inhibition, actives largely listed as inhibitors. 340,000 tested, 3.4% active. AID 651820; active = well fitted inhibition curve with a large enough effect; inconclusive = small, poorly fitted or top-dose-only effect, or another doubt; inactive = no such curve, though single readings can be large or run the other way; note: potency is the fitted concentration of half-maximal effect
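Seed cells (1,000/well) for 4 h; treat with compound and infect with HCVcc-Cre, moi about 0.5. Incubate 44 h, then detect luciferase activity.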
Marburg entry inh: inhibitors of Marburg virus binding or cell entry | 300,000 tested, 1.8% active | AID 540276 | Potency, µM (top dose mostly 37.8 µM), inactives show top-dose activity change, negative = inhibition, usual class: inhibitors | Marburg virus pseudotyped entry inhibition, cell reporter; calls by dose curve; tested in HEK293 cells; note: potency is the fitted concentration of half-maximal effect
HCMV inh: human cytomegalovirus inhibition; activity change, negative = inhibition, % at 57.5 µM; 410,000 tested, 4.5% active; HFF cells, HCMV-luciferase reporter, 72 h; stronger effect = lower value; AID 1259415; in the data active = activity change below about -60%; inconclusive = no clear call, values can overlap the other calls; inactive = above about -39%
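Steps: HFFs plated, 16 h 37C; compounds added; HCMV-luciferase added to MOI 1 PFU/cell; 72 h 37C; OneGlo reagent, 5 min room temperature; luminescence read, normalized to controls.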
Lassa entry inh: blocks Lassa virus binding to or entry into cells | Lassa virus pseudotype entry inhibition, cell reporter | Potency, µM (series often up to 37.9 µM), for inactives: at the top dose activity change, negative = inhibition, actives largely listed as inhibitors | 300,000 tested, 1.2% active; calls by dose curve; tested in HEK293 cells; note: potency is the fitted concentration of half-maximal effect; nearly all actives have a fitted effect of over 50% in size
Numbers without * were called inactive; u = inconclusive; x = not tested or not shown; [ ] = another dose, or the depositor's remark. % is set by controls: 0 for no effect and ±100 for the full control effect.

SMILES	FMDV inh	HCV inh	Marburg entry inh	HCMV inh	Lassa entry inh
COc1ccc2c(c1)[C@@H](NCc1nccs1)[C@H](C)[C@@H](c1ccccc1)N2C(=O)NC(C)C	x	x	x	-9	x
COc1cc(CN(C)C(C)C(=O)Nc2ccc([N+](=O)[O-])cc2Cl)ccc1OC(F)F (configuration not stated)	u	u	u	-20	u
c1cnc2nc3c4ccccc4c4ccccc4c3nc2c1	-8%	2.8µM*	u	88	u
Cc1cc2cc(CNC(=O)NC3CCCCC3)ccc2[nH]1	x	-23%	29%	-23	23%
COc1ccc(Cl)cc1NC(=O)c1c(-c2ccccc2)noc1C	-31%	u	u	17	-1%
COc1ccccc1NC(=O)COc1ccc(C(=O)NCc2ccccc2)cc1OC	-26%	u	x	-23	x
Cc1cc(/C=C2/SC(=S)N(c3ccc([N+](=O)[O-])cc3)C2=O)c(C)n1-c1cccnc1	u	2.5µM*	-26%	-83*	-19%
CCCCCCCn1c2c(c(=N)c3ccccc31)CCC2	5µM*	1.8µM*	x	-79*	x
CCOC(=O)Cc1ccc(NC(=O)NCc2ccc3c(c2)CCN3C(=O)CC)cc1	-18%	x	x	-22	-5%[46.1 µM]
CCCCCCCNC(=O)C1(CC2CC(c3ccccc3)=NO2)CCNCC1 (configuration not stated)	-5%	10µM*	x	5	x
CC[C@@H](C(=O)[C@@H](C)[C@@H](O)[C@H](C)[C@@H]1O[C@@H]([C@@H](CC)C(=O)O)CC[C@@H]1C)[C@H]1O[C@]2(C=C[C@@H](O)[C@]3(CC[C@@](C)([C@H]4CC[C@](O)(CC)[C@H](C)O4)O3)O2)[C@H](C)C[C@@H]1C	u	0.35µM*	x	-98*	x
COc1cc(C(=O)NCc2nc3cccnc3n2Cc2ccc(C)cc2)cc(OC)c1OC	-18%	x	x	-11	6%[46.1 µM]
O=S(=O)(NCCCNS(=O)(=O)c1c(F)cccc1F)c1ccc2c(c1)OCCO2	20%	x	x	-14	x
CC1(C(=O)Nc2cccc(OC(F)(F)F)c2)Cc2c(-c3ccc(C(N)=O)cc3)ccnc2O1 (configuration not stated)	u	x	x	-33	x
O=C(CSc1nc2ccccc2[nH]1)Nc1nc(-c2cccc(Br)c2)cs1	-18%	10%	11%	-28	13%
COc1cc(F)ccc1CN1CCC(C(=O)Nc2ccc(Oc3ccccc3)nc2)CC1	u	10µM*	u	0	u
O=C(Nc1cnns1)Oc1ccccc1	-17%	x	x	-23	x
O=C(CN1C(=O)NC2(CCCC2)C1=O)Nc1nc(-c2ccc(F)c(F)c2)cs1	u	4µM*	x	1	x
Cc1ccc(NC(=O)N2CCc3cc(S(=O)(=O)N4CCC(C)CC4)ccc32)cc1C	-11%	x	10%[46.1 µM]	16	-7%[46.1 µM]
CC(=O)c1ccc(OCCCC(=O)N2CCN(S(=O)(=O)c3ccc(C(C)C)cc3)CC2)cc1	u	10µM*	-20%	u	u
Cc1nc(N2CCOCC2)[nH]c(=O)c1[N+](=O)[O-]	-17%	13%	x	66	x
O=C(Cc1cccc2ccccc12)Nc1ccc(OC(F)F)c(Cl)c1	3%	-14%	u	-11	-9%
CCN(c1ccccc1)S(=O)(=O)c1ccc(Cl)c(NC(=O)CNCc2ccccc2OC)c1	u	11µM*	u	21	u
CCC(CC)C(=O)N(C)c1c(C)nc2c(OCCOc3ccc(F)cc3)cccn12	u	x	x	-92*	x
CCCc1cc(-c2[nH]ncc2-c2ccc3c(c2)OCCCO3)c(O)cc1O	14µM*	11µM*	15µM*	39	u
c1ccc2c(-c3[nH]ncc3CNCCCn3ncc4ccccc43)cccc2c1	u	10µM*	u	u	u
O=C(NCc1cccnc1)NC1(C(F)(F)F)Oc2ccc(Cl)cc2O1 (configuration not stated)	u	10µM*	x	x	x
OC(c1ccccc1)(c1nc(/C=C/c2ccccc2)cs1)C(F)(F)F (configuration not stated)	14%	x	x	-61*	x
